Assay results: PubChem BioAssay
The source made the active and inactive calls.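 How the source made its calls, unless noted: active means visual image review flags a hit and inhibition of aggregation exceeds 20%; inconclusive means visual hit but inhibition at or below 20%; inactive means no hit on visual image review.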

Tests used:
[1] = inhibitors of TNFa-induced NFkB p65 translocation, primary screen, imaging, HUVEC, MLSMR starter and 10KST1 sets (AID 438;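 active means inhibition above 20% together with a positive visual image hit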;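 further: compound added about 3h40 before a 20 min TNFalpha stimulation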;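 on inhibition: signal is the nuclear over cytoplasmic p65 intensity ratio per well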); settings: HUVEC TNFa-induced p65 nuclear translocation; cell count: measured here: nuclei count (cytotoxicity indicator), at 2.08 µM; inhibition: at 2 µM, stronger effect = higher value, 0% TNFa-plus-vehicle, 100% no-TNFa wells
[2] = reduction of polyQ htt aggregates in cells – imaging, exon1htt(103Q)mCFP cells, high-content imaging, primary screen (AID 483); settings: exon1htt(103Q)mCFP cell line, aggregate imaging, at 2 µM; inhibition of aggregation: stronger effect = higher value; nuclei count: measured here: cell count, toxicity;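 further: compound exposure lasted 3 days before fixation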;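 on nuclei count: percent of the per-plate median nuclei count of sample wells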
[3] = endothelial E-selectin expression blockers – imaging, HUVEC, immunofluorescence, MLSMR starter and 10KST1 sets, primary screen (AID 487;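 active means visually confirmed hit in the image check and inhibition above 20%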;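 on inhibition: signal is fraction of cell area covered by stained E-selectin grains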;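 on nuclei count: 100% = median nuclei count of all wells on the same plate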); settings: HUVEC TNFalpha-induced E-selectin immunofluorescence imaging, at 2 µM; inhibition: stronger effect = higher value; nuclei count: measured here: cell number, toxicity
[4] = biological target: Voltage-gated potassium channel subunit beta-2 (Rattus norvegicus) (UniProt P62483); assay: inhibitors of rat Kvbeta2 reductase activity – biochemical, NADPH fluorescence, primary screen (AID 622;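 active means fluorescence slope higher than the sample average by over 3 SD, cut at about -0.22 in these data, passing the limit was not always enough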;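 further: slope of raw intensity against log time taken from 70 to 1610 s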); settings: recombinant KvBeta, 4-cyanobenzaldehyde reduction, at 10 µM, stronger effect = higher value
Chain of Voltage-gated potassium channel subunit beta-2 (Rattus norvegicus) (P62483 whole entry, looked up): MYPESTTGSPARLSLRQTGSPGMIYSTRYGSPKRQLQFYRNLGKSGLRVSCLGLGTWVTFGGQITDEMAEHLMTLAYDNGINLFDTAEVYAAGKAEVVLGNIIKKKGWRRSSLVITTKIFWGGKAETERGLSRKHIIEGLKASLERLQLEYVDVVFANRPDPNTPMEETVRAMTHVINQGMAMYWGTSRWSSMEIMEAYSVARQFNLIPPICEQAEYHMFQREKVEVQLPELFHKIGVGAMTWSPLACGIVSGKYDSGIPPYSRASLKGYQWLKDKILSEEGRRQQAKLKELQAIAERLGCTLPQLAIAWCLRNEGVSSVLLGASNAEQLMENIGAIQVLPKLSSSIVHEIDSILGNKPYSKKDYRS

[5] = biological target: Voltage-gated potassium channel subunit beta-2 (Rattus norvegicus) (UniProt P62483); assay: enhancers of rat Kvbeta2 NADPH turnover – biochemical, NADPH fluorescence, primary screen (AID 623;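 active means NADPH fluorescence slope more negative than the mean of all samples by about 3 SD, 99.7% confidence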;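 further: fluorescence intensity change per second fitted from 20 to 320 s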); settings: Recombinant KvBeta, NADPH fluorescence decrease slope, 10 min; at 10 µM; stronger effect = lower value
[6] = biological target: Alpha-2C adrenergic receptor (Homo sapiens) (UniProt P18825); assay: compounds altering alpha2C-coupled GIRK flux – cell-based, HEK293 alpha2C/GIRK1/2, thallium flux, primary screen (AID 624;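 active means fluorescence slope after compound addition differing from the mean of all screened samples at 99.7% confidence, in either direction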;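 further: slope of fluorescence ratio to pre-addition baseline per second over 15 to 24 s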); settings: thallium flux BTC fluorescence, at 10 µM, actives lie on both sides
Chain of Alpha-2C adrenergic receptor (Homo sapiens) (P18825 whole entry, looked up): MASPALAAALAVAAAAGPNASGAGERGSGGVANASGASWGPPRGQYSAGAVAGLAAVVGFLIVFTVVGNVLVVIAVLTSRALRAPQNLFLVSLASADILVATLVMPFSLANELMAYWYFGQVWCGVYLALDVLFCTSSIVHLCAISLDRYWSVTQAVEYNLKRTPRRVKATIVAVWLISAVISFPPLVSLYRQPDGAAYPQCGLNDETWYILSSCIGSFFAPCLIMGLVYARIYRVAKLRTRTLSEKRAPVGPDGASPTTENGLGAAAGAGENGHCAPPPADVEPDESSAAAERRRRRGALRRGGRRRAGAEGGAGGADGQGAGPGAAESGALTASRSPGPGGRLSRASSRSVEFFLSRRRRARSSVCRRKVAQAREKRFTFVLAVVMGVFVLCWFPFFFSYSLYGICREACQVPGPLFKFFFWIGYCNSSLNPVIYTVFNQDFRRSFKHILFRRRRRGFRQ

[7] = blockers of RIG-like receptor reporter activation – cell-based, Sendai virus stimulus, luciferase, 10K MLSCN set, TLR/RLR signaling modifier project, primary screen (AID 602276;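 active means inhibition at or above 50% at 10 µM; inactive means inhibition below 50%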;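 further: firefly luciferase from ISG56 promoter only with Renilla not read in this screen; 0% = Sendai virus plus DMSO and 100% = medium plus DMSO without virus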); settings: HEK293 RL24 IRF3 luciferase reporter, at 10 µM, stronger effect = higher value
[8] = TLR3 IRF3 reporter activation blockers – cell-based, poly I:C stimulus, luciferase, 10K MLSCN set, primary screen (AID 602277;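 active means inhibition of the reporter signal at or above 50%; inactive means inhibition below 50%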); settings: HEK293-TLR3 RL24 IRF3 luciferase reporter, at 10 µM, stronger effect = higher value

Row | SMILES | cell count [1] | inhibition [1] | inhibition of aggregation [2] | nuclei count [2] [%] | inhibition [3] | nuclei count [3] [%] | fluorescence slope [4] | NADPH fluorescence slope [5] | slope [6] | inhibition [7] | inhibition [8]
1 | O=S1(=O)C=C(Sc2nnc(-c3ccccc3)o2)c2ccccc21 | 237 | 7.4% (inactive) | 0.8% (inactive) | 93.4 | -55.3% (inactive) | 109 | -0.479 (inactive) | -5.2e-05 (inactive) | 0.00503 (inactive) | 12.3% (inactive) | 66.1% (active)
2 | COC(=O)C1=C(C)Nc2ncnn2C1c1ccc(C)o1 (configuration not stated) | 620 | 4.7% (inactive) | -58.3% (inactive) | 95.5 | 9.8% (inactive) | 108 | -0.581 (inactive) | -8.1e-06 (inactive) | 0.0055 (inactive) | -15.9% (inactive) | -6.27% (inactive)
3 | COC(=O)C1C(=O)C2=C(CC1C)NC(=O)CC2c1ccccc1 (configuration not stated) | 285 | -14.6% (inactive) | 14.6% (inactive) | 92.8 | 48.6% (inactive) | 80.1 | -0.388 (inactive) | -4.9e-05 (inactive) | 0.00369 (inactive) | 9.64% (inactive) | 22.4% (inactive)
4 | Cc1c(N=C2SCC(=O)N2c2c(C)n(C)n(-c3ccccc3)c2=O)c(=O)n(-c2ccccc2)n1C | 592 | 4.1% (inactive) | -7.8% (inactive) | 113 | -66.8% (inactive) | 116 | -0.482 (inactive) | -3e-05 (inactive) | 0.00551 (inactive) | 2.44% (inactive) | 13.3% (inactive)
5 | CCC(C(=O)NC1CCCC1)N(Cc1ccco1)C(=O)Cn1nnc(-c2ccc(C)cc2)n1 (configuration not stated) | 478 | 1.7% (inactive) | 10.6% (inactive) | 114 | -150% (inactive) | 112 | -0.617 (inactive) | -1.6e-05 (inactive) | 0.0026 (inactive) | 10.8% (inactive) | -7.83% (inactive)
6 | CCc1ccccc1NC(=O)C(C#N)Cc1cccnc1 (configuration not stated) | 575 | -1.5% (inactive) | 2.2% (inactive) | 100 | -21.3% (inactive) | 104 | -0.51 (inactive) | -9e-07 (inactive) | 0.00548 (inactive) | -6.51% (inactive) | 19% (inactive)
7 | CCC(C)(C)n1nnnc1C(c1ccc(OC)c(OC)c1)N1CCN(c2ccccc2)CC1 (configuration not stated) | 252 | 10.9% (inactive) | 0.9% (inactive) | 80.9 | 1.7% (inactive) | 94.4 | -0.473 (inactive) | -0.000151 (inactive) | 0.0062 (inactive) | 18.8% (inactive) | 39.6% (inactive)
8 | CCc1nnc(NC(=O)c2ccc(S(=O)(=O)NCC(C)C)cc2)s1 | 494 | -4.1% (inactive) | -18.5% (inactive) | 100 | -73.7% (inactive) | 210 | -0.491 (inactive) | -3.9e-05 (inactive) | 0.00682 (inactive) | -15.9% (inactive) | -61.5% (inactive)
9 | CCOc1ccc(N(CC(=O)NC2CCCC2)S(=O)(=O)c2c(C)[nH]c(=O)[nH]c2=O)cc1 | 552 | 14% (inactive) | 15.7% (inactive) | 107 | -159% (inactive) | 132 | -0.518 (inactive) | -5.9e-05 (inactive) | 0.00723 (inactive) | 4.96% (inactive) | 15.6% (inactive)
10 | Cc1sc2ncnc(SCC(=O)N3CCCC3)c2c1C | 369 | 3.5% (inactive) | -6.6% (inactive) | 112 | -32.3% (inactive) | 108 | -0.433 (inactive) | -0.000107 (inactive) | 0.00701 (inactive) | 8.17% (inactive) | 6.41% (inactive)
11 | COc1ccc(C)cc1S(=O)(=O)N(C)CC(=O)Nc1ccc2c(c1)OCCO2 | 489 | -8.1% (inactive) | 7.6% (inactive) | 92.1 | 22.5% (inactive) | 110 | -0.427 (inactive) | 3.4e-05 (inactive) | 0.00534 (inactive) | -4.31% (inactive) | -10.2% (inactive)
12 | O=C(C1CCCO1)N1CCN(C(c2ccccc2)c2ccccc2)CC1 (configuration not stated) | 412 | 2.5% (inactive) | 10.8% (inactive) | 97.1 | 32.4% (inactive) | 117 | -0.403 (inactive) | -2.6e-05 (inactive) | 0.00589 (inactive) | 13.8% (inactive) | 27.4% (inactive)
13 | CCn1nnnc1SCC(=O)Nc1nc(-c2cccs2)cs1 | 327 | -8.9% (inactive) | 9.4% (inactive) | 100 | -63.9% (inactive) | 104 | -0.491 (inactive) | -4.6e-05 (inactive) | 0.00497 (inactive) | 15.8% (inactive) | 20.5% (inactive)
14 | CCC(C)OC(=O)c1[nH]c2c(c1C)C(=O)CC(c1ccc(N(C)C)cc1)C2 (configuration not stated) | 717 | -3.2% (inactive) | -40.7% (inactive) | 108 | -31.4% (inactive) | 125 | -0.506 (inactive) | -3.4e-06 (inactive) | 0.00616 (inactive) | -57.4% (inactive) | -143% (inactive)
15 | COc1cc(C(Nc2ccc3c(c2)OCO3)C(=O)NC2CCCCC2)cc(OC)c1OC (configuration not stated) | 835 | -10.7% (inactive) | 12.3% (inactive) | 88.5 | -35.2% (inactive) | 121 | -0.63 (inactive) | -3e-05 (inactive) | 0.00532 (inactive) | 14.6% (inactive) | 28.3% (inactive)
16 | COC(=O)c1cc2ccsc2n1CC(=O)Nc1cc(C)cc(C)c1 | 510 | -9.5% (inactive) | -2.7% (inactive) | 115 | -22.5% (inactive) | 109 | -0.374 (inactive) | 9.4e-06 (inactive) | 0.0119 (inactive) | -21% (inactive) | -31% (inactive)
17 | COc1ccc(-c2noc(COc3ccc(Cl)c(C)c3)n2)cc1 | 553 | 11.9% (inactive) | -13.5% (inactive) | 103 | -14% (inactive) | 94.1 | -0.527 (inactive) | -4.1e-05 (inactive) | 0.00784 (inactive) | 7.55% (inactive) | 20.3% (inactive)
18 | Cc1ccccc1-c1nc(CS(=O)(=O)CC(=O)NCc2ccccc2)c(C)o1 | 642 | 2.8% (inactive) | -36.7% (inactive) | 75.5 | 16.5% (inactive) | 106 | -0.532 (inactive) | -2.1e-05 (inactive) | 0.00661 (inactive) | 9.9% (inactive) | 24.3% (inactive)
19 | CC(C)(C)c1cc(NC(=O)c2cc(F)c(F)c(F)c2F)no1 | 405 | -2.1% (inactive) | -14.9% (inactive) | 104 | -96.2% (inactive) | 112 | -0.435 (inactive) | -6.8e-06 (inactive) | 0.00297 (inactive) | -23.2% (inactive) | -90.4% (inactive)
20 | CSc1cccc(NC(=O)CN(C)S(=O)(=O)c2ccccc2)c1 | 407 | 4.6% (inactive) | -0.4% (inactive) | 103 | -183% (inactive) | 111 | -0.406 (inactive) | -3.2e-05 (inactive) | 0.00611 (inactive) | 6.98% (inactive) | -6.52% (inactive)
21 | CCN1CCN(C(=O)c2cn(CC)c3ccc(S(=O)(=O)N(C)C)cc3c2=O)CC1 | 639 | 1.3% (inactive) | 12.4% (inactive) | 100 | -30% (inactive) | 107 | -0.59 (inactive) | -3.2e-05 (inactive) | 0.00681 (inactive) | 7.55% (inactive) | 20.6% (inactive)
22 | CC(C)(C)NC(=O)CC(CC(=O)O)c1ccccc1 (configuration not stated) | 584 | 2.9% (inactive) | -4.2% (inactive) | 85.7 | -30.6% (inactive) | 109 | -0.539 (inactive) | -3.4e-05 (inactive) | 0.008 (inactive) | 12.7% (inactive) | 37.3% (inactive)
23 | NS(=O)(=O)c1ccc(CCNC(=O)CCC2COc3ccccc3O2)cc1 (configuration not stated) | 535 | -8.3% (inactive) | -5.3% (inactive) | 98.4 | -20.9% (inactive) | 90.3 | -0.564 (inactive) | 3.4e-06 (inactive) | 0.00562 (inactive) | 15.7% (inactive) | 18.3% (inactive)
24 | Cc1cc(C)n(CC(=O)NC2CCCCC2)n1 | 406 | -0.6% (inactive) | -4.9% (inactive) | 105 | -225% (inactive) | 114 | -0.468 (inactive) | -1.5e-06 (inactive) | 0.00622 (inactive) | 14.7% (inactive) | 18% (inactive)
25 | Cc1ccccc1Cn1c(=O)c2c(nc3n2CCCN3Cc2ccccc2)n(C)c1=O | 348 | 7.4% (inactive) | 7.4% (inactive) | 97.8 | -25.1% (inactive) | 120 | -0.478 (inactive) | -7.4e-06 (inactive) | 0.00418 (inactive) | 22.9% (inactive) | 19.5% (inactive)
26 | O=C(c1cccs1)N(Cc1ccco1)Cc1cc2ccccc2[nH]c1=O | 420 | 6.2% (inactive) | -7.1% (inactive) | 107 | -40% (inactive) | 84.3 | -0.343 (inactive) | -3.2e-05 (inactive) | 0.00483 (inactive) | -11% (inactive) | -8.09% (inactive)
27 | O=C1CC(c2cccnc2)c2cc3c(cc2N1)OCO3 (configuration not stated) | 451 | -1.2% (inactive) | -3.3% (inactive) | 104 | -79.3% (inactive) | 102 | -0.527 (inactive) | -6.9e-06 (inactive) | 0.00697 (inactive) | 0.756% (inactive) | 25% (inactive)
